Source: PubChem BioAssay AID1159580 (chemical genetic matrix, 2015)
The whole screen tested about 5,500 compounds, of which about 2,000 (36%) were called active. About 18% were inconclusive and are not listed. This is one part of the list. Values without a mark were called inactive. No stated cut-off is given here; in the data, active means normalized growth mostly below about 0.91 (no sharp cut-off); inconclusive means no clear call, values can overlap the other calls; inactive means mostly above about 0.92.

Assay: chemical genetic growth profiling, strain panel (AID 1159580);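 further: tested at 20 µM; growth read once vehicle control cultures reached saturation at 30 °C; 1 = growth at the plate median or of vehicle wells; lower values mean less growth of the strain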
Details: S. cerevisiae deletion strains, growth OD
[1] = locus YDL101C, strain DUN1, active compounds read low
[2] = locus YHR030C, strain SLT2, active compounds read low
[3] = locus YAL013W, strain DEP1, active compounds read low
[4] = locus YBR229C, strain ROT2, active compounds read low
[5] = locus YDL134C, strain PPH21, active compounds read low
[6] = locus YDR150W, strain NUM1, active compounds read low
[7] = locus YEL061C, strain CIN8, active compounds read low
[8] = locus YGR078C, strain PAC10, active compounds read low
[9] = locus YGR229C, strain SMI1, active compounds read low
[10] = locus YHR087W, strain rtc3, active compounds read low
[11] = locus YJL187C, strain SWE1, active compounds read low
[12] = locus YJR043C, strain POL32, active compounds read low
[13] = locus YJR075W, strain HOC1, active compounds read low
[14] = locus YLR039C, strain RIC1, active compounds read low
[15] = locus YLR058C, strain SHM2 (second series), active compounds read low
[16] = locus YLR085C, strain ARP6, active compounds read low
[17] = locus YLR262C, strain YPT6, active compounds read low
[18] = locus YML094W, strain GIM5, active compounds read low
[19] = locus YMR219W, strain ESC1, active compounds read low
[20] = locus YMR263W, strain SAP30, active compounds read low
[21] = locus YNL153C, strain GIM3, active compounds read low
[22] = locus YNL298W, strain CLA4 (second series), active compounds read low
[23] = locus YNL322C, strain KRE1, active compounds read low
[24] = locus YNR030W, strain Alg12, active compounds read low
[25] = locus YPL055C, strain LGE1, active compounds read low
[26] = locus YPL241C, strain CIN2, active compounds read low
[27] = locus YPR135W, strain CTF4, active compounds read low

Compound: N#CC(C#N)=NNc1cc(C(F)(F)F)ccc1OCC(F)(F)F
- normalized growth (locus YAR019C, strain CDC15, active compounds read low): 0.913
- normalized growth (locus YBL105C, strain PKC1, active compounds read low): 0.927
- normalized growth (locus YBR135W, strain CKS1, active compounds read low): 0.917
- normalized growth (locus YBR136W, strain MEC1, active compounds read low): 0.894
- normalized growth (locus YBR160W, strain CDC28, active compounds read low): 0.906
- normalized growth (locus YDL017W, strain CDC7, active compounds read low): 0.953
- normalized growth (locus YDL028C, strain MPS1, active compounds read low): 0.917
- normalized growth [1]: 0.911
- normalized growth (locus YDL108W, strain KIN28, active compounds read low): 0.911
- normalized growth (locus YDL132W, strain cdc53, active compounds read low): 0.891 (active)
- normalized growth (locus YDL214C, strain PRR2, active compounds read low): 0.611 (active)
- normalized growth (locus YDR052C, strain DBF4, active compounds read low): 0.913
- normalized growth (locus YDR054C, strain cdc34, active compounds read low): 0.893
- normalized growth (locus YDR226W, strain ADK1, active compounds read low): 0.891 (active)
- normalized growth (locus YDR477W, strain SNF1, active compounds read low): 0.572 (active)
- normalized growth (locus YER123W, strain YCK3, active compounds read low): 0.398 (active)
- normalized growth (locus YER133W, strain GLC7, active compounds read low): 0.459 (active)
- normalized growth (locus YFL009W, strain cdc4, active compounds read low): 0.919
- normalized growth (locus YFL029C, strain CAK1, active compounds read low): 0.921
- normalized growth (locus YFR003C, strain YPI1, active compounds read low): 0.975
- normalized growth (locus YFR019W, strain FAB1, active compounds read low): 0.691 (active)
- normalized growth (locus YFR028C, strain CDC14, active compounds read low): 0.912
- normalized growth (locus YGR040W, strain KSS1, active compounds read low): 0.611 (active)
- normalized growth (locus YGR052W, strain FMP48, active compounds read low): 0.428 (active)
- normalized growth (locus YGR092W, strain DBF2, active compounds read low): 0.818
- normalized growth [2]: 0.445 (active)
- normalized growth (locus YHR079C, strain IRE1, active compounds read low): 0.831
- normalized growth (locus YHR082C, strain KSP1, active compounds read low): 0.543 (active)
- normalized growth (locus YHR205W, strain SCH9, active compounds read low): 0.814
- normalized growth (locus YIL147C, strain SLN1, active compounds read low): 0.966
- normalized growth (locus YJL095W, strain BCK1, active compounds read low): 0.533
- normalized growth (locus YJL128C, strain PBS2, active compounds read low): 0.888
- normalized growth (locus YJL157C, strain FAR1, active compounds read low): 0.814
- normalized growth (locus YJR016C, strain ILV3, active compounds read low): 0.947
- normalized growth (locus YJR066W, strain TOR1 (second series), active compounds read low): 0.437 (active)
- normalized growth (locus YJR066W, strain TOR1, active compounds read low): 0.458 (active)
- normalized growth (locus YKL048C, strain ELM1, active compounds read low): 0.88
- normalized growth (locus YKL067W, strain YNK1, active compounds read low): 0.739
- normalized growth (locus YKL101W, strain HSL1, active compounds read low): 0.787
- normalized growth (locus YKL193C, strain SDS22, active compounds read low): 0.9
- normalized growth (locus YKL203C, strain TOR2, active compounds read low): 0.71 (active)
- normalized growth (locus YLR113W, strain HOG1, active compounds read low): 0.32 (active)
- normalized growth (locus YLR133W, strain CKI1, active compounds read low): 0.868
- normalized growth (locus YLR403W, strain SFP1, active compounds read low): 0.811
- normalized growth (locus YML070W, strain DAK1, active compounds read low): 0.623 (active)
- normalized growth (locus YMR001C, strain CDC5, active compounds read low): 0.9
- normalized growth (locus YMR205C, strain PFK2 (second series), active compounds read low): 0.889
- normalized growth (locus YMR277W, strain FCP1, active compounds read low): 0.871 (active)
- normalized growth (locus YNL006W, strain LST8, active compounds read low): 0.976
- normalized growth (locus YNL020C, strain ARK1, active compounds read low): 0.917
- normalized growth (locus YNL161W, strain CBK1, active compounds read low): 0.899
- normalized growth (locus YNL183C, strain NPR1, active compounds read low): 0.329 (active)
- normalized growth (locus YNL207W, strain RIO2, active compounds read low): 0.923
- normalized growth (locus YNL307C, strain MCK1 (second series), active compounds read low): 0.734
- normalized growth (locus YOL078W, strain AVO1, active compounds read low): 0.904
- normalized growth (locus YOL136C, strain PFK27, active compounds read low): 0.693
- normalized growth (locus YOR061W, strain CKA2, active compounds read low): 0.86
- normalized growth (locus YOR119C, strain RIO1, active compounds read low): 0.45 (active)
- normalized growth (locus YOR231W, strain MKK1, active compounds read low): 0.782
- normalized growth (locus YOR329C, strain SCD5, active compounds read low): 0.978
- normalized growth (locus YPL031C, strain PHO85, active compounds read low): 0.703
- normalized growth (locus YPL153C, strain RAD53, active compounds read low): 0.679
- normalized growth (locus YPL204W, strain HRR25, active compounds read low): 0.688
- normalized growth (locus YPL209C, strain IPL1, active compounds read low): 0.928
- normalized growth (locus YPL256C, strain CLN2, active compounds read low): 0.33 (active)
- normalized growth (locus YPR025C, strain CCL1, active compounds read low): 0.923
- normalized growth (locus YPR106W, strain ISR1, active compounds read low): 0.932
- normalized growth (locus YPR111W, strain DBF20, active compounds read low): 0.895
- normalized growth (strain NNK1, active compounds read low): 0.957
- normalized growth (strain TSCII, active compounds read low): 0.858 (active)

Compound: N#CC(C#N)=CNc1cc(C(F)(F)F)ccc1N1CCCCC1
- normalized growth [3]: 0.995
- normalized growth [4]: 1
- normalized growth [1]: 0.991
- normalized growth [5]: 0.997
- normalized growth [6]: 0.973
- normalized growth [7]: 1
- normalized growth [8]: 0.987
- normalized growth [9]: 1
- normalized growth [2]: 0.936
- normalized growth [10]: 1.01
- normalized growth [11]: 1
- normalized growth [12]: 1
- normalized growth [13]: 0.966
- normalized growth (locus YKL190W, strain CNB1, active compounds read low): 1
- normalized growth [14]: 0.997
- normalized growth [15]: 1
- normalized growth [16]: 0.96
- normalized growth [17]: 1.04
- normalized growth [18]: 0.989
- normalized growth [19]: 1
- normalized growth [20]: 0.986
- normalized growth (locus YMR307W, strain GAS1, active compounds read low): 0.909
- normalized growth [21]: 1.01
- normalized growth [22]: 1
- normalized growth [23]: 0.992
- normalized growth [24]: 1.01
- normalized growth (locus YOL006C, strain TOP1, active compounds read low): 1.01
- normalized growth [25]: 0.989
- normalized growth [26]: 0.996
- normalized growth [27]: 0.915

Compound: CC(=O)CC(C)=Nc1ccc(C(F)(F)F)cc1
- normalized growth [3]: 0.989
- normalized growth [4]: 0.991
- normalized growth [1]: 0.994
- normalized growth [5]: 1.03
- normalized growth [6]: 0.908
- normalized growth [7]: 1.01
- normalized growth [8]: 0.981
- normalized growth [9]: 1.02
- normalized growth [2]: 1.08
- normalized growth [10]: 0.971
- normalized growth [11]: 0.995
- normalized growth [12]: 1.01
- normalized growth [13]: 1.05
- normalized growth [14]: 1.05
- normalized growth [15]: 1
- normalized growth [16]: 1.03
- normalized growth [17]: 1.04
- normalized growth [18]: 0.993
- normalized growth [19]: 1
- normalized growth [20]: 1.05
- normalized growth [21]: 0.985
- normalized growth [22]: 1.05
- normalized growth [23]: 1
- normalized growth [24]: 1.02
- normalized growth [25]: 0.939
- normalized growth [26]: 1.08
- normalized growth [27]: 0.969
